In PubChem BioAssay (NCI) one finds growth data, which are given here for 36 molecules.

Compounds without any hit were thinned out: in the full panel of roughly 83,000, 20% have a hit.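 Cells were grown in 96-well plates and exposed to the test compound at a single concentration for 48 hours; results are reported as percent growth, with values below 10 considered active.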 Activity calls are given as the source filed them.

The first experiment deals with UO-31 renal. Kind of experiment: NCI-60 one-dose screen, 48 h (100 = growth as untreated, 0 = no growth, -100 = all killed). Conditions: 10 µM unless noted.
`CCOC(=O)C1=C(C)NC(C)=C(C(=O)OC(C)C)C1c1cccc(C#N)c1` (stereo unspecified): the growth is 93.3% (inactive). Still for that read-out and setting: the same measure for `CC1(C)CC[C@]23CC[C@]4(C)[C@H](CC[C@@H]5[C@@]6(C)CC[C@H](NCO)C(C)(C)[C@@H]6CC[C@]54C)[C@H]2[C@H]1OC3`: 73.9% (inactive). `COc1ccc(C(=NNS(=O)(=O)c2ccc(C)cc2)c2ccccc2)cc1OC`: the growth is 77.4% (inactive). As to `COc1cccc2c1C=CC1(O2)Oc2cccc(OC)c2C=C1C` (stereo unspecified), the growth was 47% (inactive).

For `Cc1csc(/N=C(N)/N=C(\N)c2cccnc2)n1`, the growth was 77.7% (inactive). On the same count and under the same terms, the same measure for `Cc1ccc(/C=N/Nc2nc(Nc3ccccc3)nc(Nc3ccc(S(N)(=O)=O)cc3)n2)cc1`: 68.1% (inactive). For `CCCC[n+]1ccc(SCC(=O)n2ccc3ccccc32)c2ccccc21`, the growth was 76.5% (inactive). `O=[N+]([O-])c1ccc(NC(=S)NNC(=S)Nc2ccc(Br)cc2)cc1`: the growth is 70% (inactive). Same read-out and setting: the same measure for `CCOP(=O)(OCC)OC[C@]12CCC(C)(C)CC1C1=CC[C@@H]3[C@@]4(C)CCCNC(C)(C)[C@@H]4CC[C@@]3(C)[C@]1(C)CC2` (stereo partly specified): 58.2% (inactive). `CNC(=O)Nc1ccc(Nc2cc(-c3ccc(-n4cccn4)cc3)[nH]n2)c(C)c1`: the growth was 85.4% (inactive). Consider `O=C(CCCCCCNC(=O)c1csc(Br)n1)NO`, for which the growth is 22.7% (inactive).

Consider `NS(=O)(=O)c1ccc(Nc2nc(N/N=C/c3ccc4c(c3)OCO4)nc(Nc3ccccc3)n2)cc1`, for which the growth is 76.8% (inactive).

Take `CCc1cc2c(cc1Cl)nc1c(=O)[nH]c(=O)nc-1n2CCOCC(C)C`: the growth was 57.1% (inactive). Consider `COc1cc(C(=O)c2cc(C(C)=O)c3cccc(C)n23)cc(OC)c1OC`, for which the growth was 45.2% (inactive). Take `Nc1ncc(-c2ccc3ncnc(NCc4ccccc4)c3c2)cn1`: the growth was 15.1% (inactive). With `COc1ccc2c(c1)c(-c1nn3cc(-c4ccncc4)nc3s1)cn2C`, the growth is 53.3% (inactive).

The test system of another experiment is TK-10 renal. The experiment is described as above. The settings on record: 10 µM unless noted.
Consider `C#C[C@]1(O)CC[C@H]2[C@@H]3CC=C4c5sc(N(C)c6ccccc6)nc5CC[C@]4(C)[C@H]3CC[C@@]21C`, for which the growth is 137% (inactive). Same read-out and setting: the same measure for `CC(=O)c1c([Si](C)(C)C)c2cc(C#N)ccn2c1C(=O)c1ccc(Br)cc1`: 98% (inactive); for `O=C(CSc1nc2ccccc2c(=O)n1-c1ccc(Cl)c(Cl)c1)Nc1ccc(S(=O)(=O)Nc2ccc(Cl)nn2)cc1`: 118% (inactive). On the same count and under the same terms, the same measure for `C#CCN(C)CCCOc1ccc(NCc2ccc(/C=C/C(=O)NO)cc2)cc1Cl`: -12% (active). Same read-out and setting: the same measure for `O=C(NNc1nc2cc(F)cc(F)c2n2cccc12)c1cccnn1`: 42.4% (inactive); for `COc1ccc(/C(=N\NC(N)=S)c2ccc(Cl)cc2)cc1OC`: 83.3% (inactive); for `COc1ccc(-c2c(C(N)=O)c(N)n(Cc3nc4ccccc4[nH]3)c(=O)c2C#N)c(OC)c1`: 150% (inactive). On to `Cc1cc(Br)ccc1-n1cc(C#N)c(N)c1C(=O)c1ccc(Br)cc1`, for which the growth was 87% (inactive). Same read-out and setting: the same measure for `CN1CCN(Cc2ccc(NC(=O)c3cncc(C#Cc4cnc(N)nc4)c3)cc2C(F)(F)F)CC1`: 17.4% (inactive); for `CCOC(=O)c1c(NC(=O)c2ccc(C(F)(F)F)cc2)sc2c3c(ccc12)OCN(C)C3`: -15.7% (active); for `O=C1CSC(c2cn(-c3ccccc3)nc2-c2ccc(Cl)cc2)N1c1ccccc1` (stereo unspecified): 118% (inactive).

For `COc1ccc(-c2c3c(cn2Cc2cccc(OC)c2)-c2oncc2CCC3)cc1`, the growth is 106% (inactive). On the same count and under the same terms, the same measure for `C#C[C@]1(O)CC[C@H]2[C@@H]3CC=C4c5sc(Nc6ccc(C)cn6)nc5CC[C@]4(C)[C@H]3CC[C@@]21C`: 18.6% (inactive).

Take `CCCCCCOC(=O)c1cc(-c2ccc(F)cc2)nc2ccccc12`: the growth was 118% (inactive). On the same count and under the same terms, the same measure for `CN1CCN(c2ccc(Nc3nc(NCCNS(=O)(=O)c4ccccc4)c4sccc4n3)cc2)CC1`: 142% (inactive).

As to `CN1CCN(Cc2ccc(NC(=O)c3cncc(C#Cc4cnc5ccc(O[C@@H]6CCOC6)nn45)c3)cc2C(F)(F)F)CC1`, the growth was -83.5% (active). For the molecule `CC(C)(C)Nc1nc2c(OCCc3ccccc3)cccn2c1-c1ccc([N+](=O)[O-])cc1`, the growth was 66.5% (inactive). For `N#Cc1c(-c2cccs2)cc(-c2cnccn2)nc1SCC(=O)N/N=C/c1ccc(Cl)cc1`, the growth was 130% (inactive).

`CN(C)CCCOc1ccc(C(=C(c2ccccc2)C2CCCC2)c2ccc(OCCCN(C)C)cc2)cc1`: the growth was -93% (active). Regarding `N#Cc1nc(-c2ccc(Cl)cc2)oc1N1CCC(S(=O)(=O)N2CCOCC2)CC1`, the growth was 113% (inactive).
